Polio RdRp inh: poliovirus RNA polymerase inhibition; P03300; 150,000 tested, 0.66% active; % elongation, % (compound at 16.7 µg/mL); poliovirus polymerase elongation, fluorescence polarization; active compounds read low; in the data active means % elongation below about 90%
Target sequence (P03300 1749-2209 limits assumed): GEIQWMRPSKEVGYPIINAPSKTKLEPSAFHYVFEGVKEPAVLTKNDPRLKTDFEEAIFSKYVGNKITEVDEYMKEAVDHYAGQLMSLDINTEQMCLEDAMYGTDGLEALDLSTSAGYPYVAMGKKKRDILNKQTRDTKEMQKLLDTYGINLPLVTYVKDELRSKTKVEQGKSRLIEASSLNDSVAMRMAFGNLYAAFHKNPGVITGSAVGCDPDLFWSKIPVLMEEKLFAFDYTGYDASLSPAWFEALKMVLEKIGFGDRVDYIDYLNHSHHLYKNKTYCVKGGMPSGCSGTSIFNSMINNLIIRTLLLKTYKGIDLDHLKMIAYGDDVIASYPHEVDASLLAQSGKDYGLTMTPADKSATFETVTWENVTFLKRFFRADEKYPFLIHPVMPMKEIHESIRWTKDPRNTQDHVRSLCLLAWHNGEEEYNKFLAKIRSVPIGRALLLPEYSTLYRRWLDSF
AID504770: E. coli YBA685 growth inhibition, screen for V. cholerae RctB inhibitors | 130,000 tested, 0.27% active | E. coli YBA685 rctB-dependent plasmid, OD600 growth, 3 h; active compounds read low | z-score (no concentration beside the values); in the data active means z-score below about -2, passing the limit was not always enough
MbtI inh: inhibitors of Mycobacterium tuberculosis siderophore enzyme MbtI; purified MbtI enzyme, fluorescence intensity read-out; inhibition, % (concentration not given with the values); 100,000 tested, 0.89% active; AID 493033; P9WFX0; in the data active means inhibition mostly above about 56%, no sharp cut-off; inactive means mostly below about 77%
MenB inh: inhibitors of Mycobacterium tuberculosis MenB enzyme | inhibition, % (test concentration not listed) | 100,000 tested, 0.43% active | P9WNP5 | MenB enzyme assay, absorbance read-out; in the data active means inhibition above about 21%, passing the limit was not always enough
Hits are given with their value; - = inactive; . = no result shown; ! = a repeat was not active. An excerpt weighted towards active compounds, which were near 1.4% of everything screened.

SMILES | Polio RdRp inh | AID504770 | MbtI inh | MenB inh
Cc1nn(-c2ccccc2)nc1CNS(C)(=O)=O | - | - | - | -
COc1ccc(/C(C)=N/O)cc1 | - | - | . | -
O=C(CSc1nncn2c1cc1occc12)NCCc1ccccc1 | - | - | - | -
CCOc1ccc(NC(=O)N2CCC(CN3CCC(C)CC3)CC2)cc1 | - | . | . | .
O=C(c1ccccc1)c1ccc(C(=O)O)c(C(=O)O)c1 | - | - | - | 46
O=C1CC(c2ccccc2)=Nc2ncccc2N1 | - | - | - | -
CCCC(=O)Oc1c(Sc2ccccc2)c(C)nn1-c1ccccc1 | . | . | 57.9 | .
O=C(O)c1ccc(NC2OC(CO)C(O)C2O)cc1 (stereo not given) | 90 | - | . | -
O=C(CSc1nncc(=O)[nH]1)Nc1cccc(Cl)c1 | - | - | 73 | -
CCc1ccc(NC(=O)/C=C/c2ccco2)cc1 | - | - | - | -
O=C(Cc1n[nH]c(=O)c2ccccc12)NCc1ccccc1 | - | - | - | -
COc1cccc(C2CC(=O)N3CN(C4CCCCC4)CSC3=C2C#N)c1 (stereo not given) | 77 | . | . | .
Cc1scc(-c2ccccc2)[n+]1CCO | - | - | 54.1 | -
S=C(NCc1ccc2c(c1)OCO2)N(Cc1ccco1)Cc1cccs1 | 88.0 | - | 59.7 | -
O=C(NC1CCCc2ccccc21)c1cc(S(=O)(=O)N2CCCCC2)c[nH]1 (stereo not given) | - | - | - | -
O=C1C(O)=C(O)C(=O)C(O)=C1O | 97! | - | - | -
COc1nncc(-c2cnnc(SC)n2)n1 | 15 | -2 | . | -
O=C(CSC1=NCCS1)OCN1C(=O)c2ccccc2C1=O | - | - | - | 38
CC(NS(=O)(=O)c1cccc(Cl)c1)C(=O)N(C)C1CCN(C)CC1 (stereo not given) | - | -5.3 | - | -
[N-]=[N+]=c1c(=O)ccc2c(=O)c3ccccc3c(=O)c1=2 | 82.0 | -6.35 | - | -
O=C(Cc1cnn(-c2ccccc2)c1)c1ccc(O)c(O)c1O | - | - | 81.6 | -
O=c1[nH]c(CN2CCN(Cc3ccccc3)CC2)nc2ccccc12 | - | - | - | -
COc1c(C(=O)NCCOc2ccccc2)ccc2ccccc12 | - | - | . | -
CCCN(CCC)CCNC(=O)c1cc2c(-c3ccc(Cl)cc3)nn(C)c2s1 | - | . | . | .
NC1CCN(C(=O)NC2CCCCC2)CC1 | - | - | - | 24
SMILES | Polio RdRp inh | AID504770 | MbtI inh | MenB inh
CC(C)(C)C(=O)NC1CCN(S(C)(=O)=O)CC1 | - | - | - | 31
O=C1C=CC(=O)N1c1cccc(Cl)c1 | - | -4 | 100 | -
C=C(C)CSc1n[nH]c(=S)s1 | - | - | - | -
CC1CN(C(=S)c2ccccc2)CC(C)O1 (stereo not given) | - | - | 67.7 | -
Cc1ccc2cc(C#N)c(N3CCCN(C(=O)C4CCCCC4)CC3)nc2c1 | - | - | - | -
O=C(O)CCCc1nc(-c2cnc3n(c2=O)CCS3)no1 | - | - | - | -
O=C(O)c1ccccc1-c1c2cc(Br)c(=O)cc-2oc2[c]([Hg])c(O)c(Br)cc12 | - | - | 104 | -
CCN(CC)Cc1cc(C(C)C)c(O)c(C(C)C)c1 | . | - | . | .
O=C1c2ccccc2CN1CCNS(=O)(=O)c1ccc2oc3ccccc3c2c1 | - | - | . | -
O=C(Cn1cc(SCc2ccc(C(F)(F)F)cc2)c2ccccc21)N1CCCCC1 | 44 | . | . | .
O=C(CSc1nc2ccccc2s1)c1ccc[nH]1 | 58 | - | - | -
Cc1nc(-c2ccccc2)cc(=O)[nH]1 | - | - | - | 37
CCN(CC)C(=S)C(=O)Nc1cc(C(F)(F)F)cc(C(F)(F)F)c1 | 86.0 | - | . | -
O=C(c1ccccc1)N1CCn2c1nc1ccccc12 | - | - | . | -
O=C1CC(c2n[nH]c(=S)o2)CN1c1ccc(Cl)cc1 (stereo not given) | - | - | 82 | -
Cc1ccc(-c2csc(-c3nnn(-c4cccc(Cl)c4)c3N)n2)cc1 | - | - | - | -
Cc1c(-c2ccccc2)nc2ccccc2c1C(=O)O | - | - | - | 34
CC1=C(C)C(=O)C(NCC2CCCO2)=CC1=O (stereo not given) | 70.0 | - | - | -
O=C(OCc1cc(=O)oc2cc(O)ccc12)c1cc(Br)ccc1O | - | - | - | -
O=C(/C=C/c1ccc(Br)o1)OCC(=O)c1cccc(C(F)(F)F)c1 | - | - | - | .
CN(CC(=O)Nc1ccc(F)cc1)C(=O)CSc1ccc2c(c1)OCCO2 | - | - | 98 | -
CCC(C)c1ccc(NC(=O)CSc2ncn[nH]2)cc1 (stereo not given) | - | - | - | .
c1cc2c(cc1CNc1ccc(N3CCCC3)cc1)OCO2 | - | - | - | -
O=S(=O)(c1cccc(-c2nn3c(-c4ccncc4)nnc3s2)c1)N1CCCCC1 | 85 | - | - | -
O=c1[nH]snc1N1CCCCC1 | 64 | - | - | -
SMILES | Polio RdRp inh | AID504770 | MbtI inh | MenB inh
COc1ccc(OCC(=O)Nc2ncccn2)cc1 | - | - | . | -
CC(C)(C)OC(=O)NC1CCN(S(=O)(=O)c2ccc(OC(F)(F)F)cc2)CC1 | - | - | - | -
Cc1ccc(C(=O)Nc2nncs2)cc1 | - | - | - | 26
CCCCc1c(C(=O)O)cccc1C(=O)O | - | - | - | 26.6
CC1Sc2ccc(C(=O)NCc3ccccn3)cc2NC1=O (stereo not given) | 87 | - | 87 | -
CCOC(=O)c1c(NC(=O)c2cc(-c3cccc(OC)c3)on2)sc2c1CCCC2 | 77 | . | . | .
O=C(Oc1cccc2cccnc12)c1cc(C(F)(F)F)cc(C(F)(F)F)c1 | - | -3.2 | - | -
CN1C(=O)NC(=O)/C(=C/c2ccc(F)cc2)C1=O | - | - | - | -
COc1cccc([C@@H]2[C@@H](c3ccc(OC)c(F)c3)N3C=Cc4ccccc4[C@@H]3C2(C#N)C#N)c1 | - | - | . | -
O=S(=O)(c1ccc(Cl)cc1)N(O)c1ccc(Cl)cc1 | - | - | 88 | -
O=C(CSC1=NCCN1)C1COc2ccccc2O1 (stereo not given) | - | - | - | 84
N#CCOC(=O)c1cc2c(s1)CCCCC2 | - | - | - | -
COc1ccc(-c2noc(CC(=O)N(Cc3ccco3)C3CCCCC3)n2)cc1 | - | - | - | -
COc1ccc2nc(SCC(=O)c3ccc(O)c(O)c3)[nH]c2c1 | - | - | 70 | -
CCOC(=O)c1cccc(NC(=O)Cc2ccc(NC(=O)N3CCCCc4ccccc43)cc2)c1 | 21.0 | . | . | .
CN(C)/C=C/S(=O)(=O)c1ccc(Cl)cc1 | . | - | . | .
C=COC(=O)CSc1nc(C)cc(C)c1C#N | 86.0 | - | . | -
CN(C)S(=O)(=O)c1ccc(=S)[nH]c1 | - | - | 95 | -
CN(C)CCNc1cc(-c2cccs2)nc2ccccc12 | . | - | . | .
CCc1ccc(CN2CCC(N3CCCCC3)CC2)cc1 | - | - | . | -
O=C(Cc1coc2cc(O)ccc12)OCc1ccccc1C(F)(F)F | - | - | - | -
CCOC(=O)c1ccc(CNS(=O)(=O)c2ccc(S(=O)(=O)N3CCOCC3)cc2)o1 | - | - | . | -
COc1ccc(S(=O)(=O)N2Cc3ccccc3CC2C(=O)NC(C)(C)C)cc1OC (stereo not given) | - | - | - | -

Source: PubChem BioAssay
